Data taken from PubChem BioAssay (Tox21).
Unmarked numbers belong to inactive results. Active and inactive are the calls of the source. The call rests on the fitted dose curve; in most records, active means well fitted activation curve with a large enough effect in the repeat runs; inconclusive means weak or mixed curves; inactive means flat fitted curve, though single readings scatter.
On the % scale 0 is the no-effect control and ±100 the full control effect.

What follows are compounds tested against KiSS-1 receptor (Homo sapiens) (UniProt Q969F8) (assay: Human kisspeptin (KISS1R) small molecule agonists, calcium flux assay in KISS1R-HEK293 cells (AID 1920064)). Conditions: KISS1R-HEK293, calcium flux fluorescence, agonist; series mostly up to 76.8 µM.
KiSS-1 receptor (Homo sapiens), sequence (Q969F8 whole entry, looked up): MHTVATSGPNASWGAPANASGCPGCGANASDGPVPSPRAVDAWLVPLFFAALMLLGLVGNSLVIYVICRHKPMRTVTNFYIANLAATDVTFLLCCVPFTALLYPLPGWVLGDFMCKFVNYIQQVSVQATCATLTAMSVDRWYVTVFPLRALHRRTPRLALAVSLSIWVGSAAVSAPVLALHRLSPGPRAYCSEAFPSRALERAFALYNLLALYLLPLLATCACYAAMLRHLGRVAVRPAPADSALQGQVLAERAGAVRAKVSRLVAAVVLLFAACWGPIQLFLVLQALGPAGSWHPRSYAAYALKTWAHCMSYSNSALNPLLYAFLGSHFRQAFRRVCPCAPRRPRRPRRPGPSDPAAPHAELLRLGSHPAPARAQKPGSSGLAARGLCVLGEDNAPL
Text: National Center for Advancing Translational Sciences [NCATS]
Division of Preclinical Innovation [DPI]
U.S. Environmental Protection Agency [EPA]
National Institutes of Environmental Health Sciences [NIEHS]
National Toxicology Program [NTP]
U.S. Food and Drug Administration [FDA]
Kisspeptin and its receptor KISS1R play key roles in mammalian reproduction due to their involvement in the onset of puberty and control of the hypothalamic-pituitary-gonadal axis such as regulates GnRH release from the hypothalamus. The kisspeptin/KISS1R system also plays a direct role in peripheral organs (including the ovary, testis, uterus, and placenta) and is implicated in reproductive diseases such as miscarriage and polycystic ovary syndrome (PCOS). Abnormal KISS1R activity is associated with abnormal puberty, infertility, endometriosis, and hormone-dependent tumors. The KISS1 receptor (KISS1R, also called GPR54), a G-protein-coupled receptor (GPCR), acts (through phospholipase C) to increase intracellular inositol trisphosphate and then release intracellular calcium stores. Cell-based KISS1R-HEK293 assay is using HEK293 cells that have been genetically engineered to express the human KISS1R, which activity can be measured by calcium signaling. A compound/drug can activate (agonist) KISS1R that can be monitored by levels of intracellular calcium.
KISS1R-HEK293 cells developed by Codex Corp contain human KISS1R gene, which was stably integrated into HEK 293 cells. The compound activation can be detected by fluorescence intensity via calcium flux assay. This cell line has been used to screen the Tox21 10K compound library to identify agonists of KISS1R.
KISS1R-Hek293 cells were dispensed at 1500 cells/4uL/well in 1536-well black wall/clear bottom plates using a multidrop dispenser. After the assay plates were incubated at a 37 C/5% CO2 incubator for 18 hours, 4 microL of Calcium Dye Solution was added to each well. The plates were incubated at 37 C for 1 hour. And then 23 nL of compounds dissolved in DMSO, positive controls, or DMSO only was transferred to the assay plate by a pin tool station. The fluorescence intensity in the plates was measured using FDSS 7000EX kinetic plate reader with a filter set of Ex/Em=480/540 for 3 min at 1 sec intervals. Each test compound was measured at 15 concentrations and in triplicates.
For `CO[C@@H]1COCC[C@@H]1N[C@@H]1CC[C@@](C(=O)N2CCc3ncc(C(F)(F)F)cc3C2)(C(C)C)C1`, the outcome was “inactive”. `Cc1[nH]cnc1CN1CCc2c(c3ccccc3n2C)C1=O` was tested, and the outcome was “inactive”. For `Nc1cc(S(=O)(=O)O)ccc1O`, the outcome was “inactive”. In the case of `CCc1ccc(C(=O)C(C)CN2CCCCC2)cc1` (stereo not given), the outcome is reported as “inactive”. `CC1=C2[C@H](/C=C(\C)C(=O)O)CC[C@@H](C)[C@H]2CC1` was tested, and the outcome was “inactive”. In the case of `CCN(CC)CCOC(=O)C1(c2ccccc2)CCCC1`, the outcome is reported as “inactive”. With `CC(C)(O)c1coc(S(=O)(=O)NC(=O)Nc2c3c(cc4c2CCC4)CCC3)c1` the outcome was “inactive”. In the case of `Cc1cccc(N(C)C(=S)Oc2ccc3c(c2)CCC3)c1`, the outcome is reported as “inactive”. In the case of `C[Si]1(C)N[Si](C)(C)N[Si](C)(C)N1`, the outcome is reported as “inactive”. `CCCCCCCCCOC(=O)c1ccc(O)cc1` was tested, and the outcome was “inactive”. `CCn1cc(C(=O)O)c(=O)c2cc(F)c(N3CCNC(C)C3)c(F)c21` (stereo not given) was tested, and the outcome was “inactive”. `CC(C)(C)c1n[nH]c(=S)n(N)c1=O` was tested, and the outcome was “inactive”. For `CC(C)(C)c1cc(CCC(=O)NN)cc(C(C)(C)C)c1O`, the outcome was “inactive”. In the case of `CC(=O)OC1CCCCC1C(C)(C)C` (stereo not given), the outcome is reported as “inactive”. For `COC(=O)c1ccc(NC(C)=O)cc1OC`, the outcome was “inactive”. For `CCC(C=O)CC`, the outcome was “inactive”. With `CCCCNc1ccc(C(=O)OCCN(C)C)cc1` the outcome was “inactive”. `CCOC(CN1CCN(CC(C)C(=O)c2ccccc2)CC1)c1ccccc1` (stereo not given) was tested, and the activation was 2.43% [at 15.8 µM]. In the case of `CN(C)CCC=C1c2ccccc2C=Cc2ccccc21`, the outcome is reported as “inactive”. For `NCCCC[C@H](N[C@@H](CCc1ccccc1)C(=O)O)C(=O)N1CCC[C@H]1C(=O)O`, the outcome was “inactive”. `CCCCCCOC(=O)C(C)C` was tested, and the outcome was “inactive”. For `CCCCCCCCCCCCCOP(=O)(O)O`, the outcome was “inactive”. `Nc1ccc(S(=O)(=O)O)cc1` was tested, and the outcome was “inactive”. For `Cc1oc(=O)oc1COC(=O)[C@@H]1N2C(=O)[C@@H](NC(=O)[C@H](N)c3ccccc3)[C@H]2SC1(C)C`, the outcome was “inactive”. With `CC1=CC(O)CC(C)(C)C1` (stereo not given) the outcome was “inactive”. Compound `CC(C)C[C@@H](N)C(=O)O` has an activation of -0.242% [at 15.8 µM]. With `[Cu+]` the outcome was “inactive”. In the case of `C[C@H]1O[C@H](O[C@H]2[C@H](O)[C@@H](O)[C@@H](O[C@H]3[C@H](O)[C@@H](O)[C@H](O)O[C@@H]3CO)O[C@@H]2CO)[C@H](O)[C@@H](O)[C@@H]1N[C@H]1C=C(CO)[C@@H](O)[C@H](O)[C@H]1O`, the outcome is reported as “inactive”. `O=C1OC(=O)c2cc([N+](=O)[O-])ccc21` was tested, and the outcome was “inactive”. In the case of `CO[Si](OC)(OC)OC`, the outcome is reported as “inactive”. With `Cc1nc2ccccc2n1Cc1ccc(Cl)cc1` the outcome was “inactive”. For `CCCCCCCC(=O)OCC`, the outcome was “inactive”. For `O=S(=O)(O)CCO`, the outcome was “inactive”. For `CCC(=O)OC(=O)CC`, the outcome was “inactive”. For `CC(C)(O)c1ccc(CNC(=O)c2cccnc2Oc2ccc3nonc3c2)cc1`, the outcome was “inactive”. With `CCCCCN(CCCCC)C(=O)C(CCC(=O)O)NC(=O)c1ccc(Cl)c(Cl)c1` (stereo not given) the outcome was “inactive”. `FC1(F)C(F)(F)C(F)(F)C2(F)C(F)(C1(F)F)C(F)(F)C(F)(F)C1(F)C(F)(F)C(F)(F)C(F)(F)C(F)(F)C12F` (stereo not given) was tested, and the outcome was “inactive”. For `CC(NN)c1ccccc1` (stereo not given), the activation was -0.175% [at 15.8 µM]. In the case of `COc1ccc(C(=O)Nc2nc3ccccc3c(NCc3ccccc3)c2C#N)cc1`, the outcome is reported as “inactive”. With `O=C1CCCCCCCCCCOCCCCO1` the outcome was “inactive”.
